Here are results for five compounds from PubChem BioAssay.

The structures appear in SMILES notation. Calls of active or inactive are those of the source. Unless noted, how the calls were made is not given here.

Test [1] has as its system Wnt5a (protein binding on small-molecule microarray). In words: Wnt5a binders on small-molecule microarray, primary screen, biophysical, 635/667 nm fluorescence (AID 1142).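 Further: fluorescence read at 667 nm with signal to noise per printed feature.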 To be noted: 635 nm fluorescence, higher = more signal.
The nature of test [2]: cell viability in Huh7 cells, primary screen, cytotoxicity control for HCV replication inhibitor project, CellTiter-Glo luminescence, basal, 48 h (AID 1143).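 Further: Huh7 hepatoma cells carrying a hepatitis C replication reporter with no stimulus; test concentration not given here.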 The following applies: Huh7 HCV replicon, higher = more signal, called active from +8 up or from −8 down. (In general: In ATP-based viability assays light output follows the ATP content of the culture.)
The nature of test [3]: P. aeruginosa biofilm formation inhibitors, primary screen, PAO1 strain, BacTiter-Glo luminescence, LB-PBS (AID 1144). To be noted: 12 h, higher = more signal.
The nature of test [4]: CREB reporter modulators without forskolin, primary screen, cell-based, PC12, CRE-LacZ reporter, unstimulated (AID 1145). The following applies: no forskolin, luminescence, 4.5 h, higher = more signal, called active from +8 up or from −8 down.
Test [5] can be described thus: CREB reporter modulators under forskolin, primary screen, cell-based, PC12, CRE-LacZ reporter, forskolin-stimulated (AID 1146).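 Further: PC12 cells with 6xCRE LacZ reporter stimulated by forskolin 10 µM; beta-galactosidase reporter signal reflecting CREB driven transcription.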 To be noted: luminescence, 4.5 h, higher = more signal, called active from +8 up or from −8 down.
The target of test [6] is Streptavidin (Streptomyces avidinii) (UniProt P22629). In words: streptavidin binders on small-molecule microarray, primary screen, artefact control for SMM compound annotation, biophysical, 635/667 nm fluorescence (AID 1147).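 Further: signal reflects streptavidin binding to arrayed compounds as a control protein.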 The following applies: streptavidin binding, higher = more signal.
Streptavidin (Streptomyces avidinii), sequence (P22629 whole entry, looked up): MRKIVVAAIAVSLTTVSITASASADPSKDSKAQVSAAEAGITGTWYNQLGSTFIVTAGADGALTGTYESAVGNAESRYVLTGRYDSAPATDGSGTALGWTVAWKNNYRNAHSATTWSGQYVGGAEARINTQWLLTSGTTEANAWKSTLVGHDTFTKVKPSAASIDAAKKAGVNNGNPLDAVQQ
Test [7] is described as follows: small-molecule binders of probe aInhba, primary screen, biochemical, small-molecule microarray, 635/667 nm fluorescence (AID 1148).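 Further: score merges 667nm spot fluorescence with signal-to-noise for antibody binding to printed compounds.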 The following applies: higher = more signal.
In test [8] the target is Torsin-1A (Homo sapiens) (UniProt O14656). Description: torsin A binders from cell lysate, primary screen, small-molecule microarray, wild-type, 635/667 nm (AID 1149). To be noted: COS7 hTOR1A-WT lysate, 635 nm fluorescence, higher = more signal.
Torsin-1A (Homo sapiens), sequence (O14656 whole entry, looked up): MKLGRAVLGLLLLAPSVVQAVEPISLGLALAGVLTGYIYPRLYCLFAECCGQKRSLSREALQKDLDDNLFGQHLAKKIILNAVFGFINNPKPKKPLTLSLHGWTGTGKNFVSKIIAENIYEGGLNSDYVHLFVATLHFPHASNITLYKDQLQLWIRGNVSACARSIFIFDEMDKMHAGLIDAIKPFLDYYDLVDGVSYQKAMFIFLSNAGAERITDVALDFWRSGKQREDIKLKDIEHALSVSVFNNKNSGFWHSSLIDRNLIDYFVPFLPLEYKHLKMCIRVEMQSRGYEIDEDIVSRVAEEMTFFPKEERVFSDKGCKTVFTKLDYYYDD
For test [9] the target is unchanged. In words: small-molecule binders of mutant TOR1A in lysate, primary screen, cell lysate, small-molecule microarray, COS7 lysate, 635/667 nm fluorescence (AID 1150).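 Further: score pools 667 nm emission and signal to noise measuring lysate protein binding.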 The following applies: COS7 hTOR1A mutant lysate, 635 nm fluorescence, higher = more signal.
Test [10] concerns Sonic hedgehog protein (Shh). Description: small-molecule binders of Shh protein, primary screen, biochemical, small-molecule microarray, 635/667 nm fluorescence (AID 1151).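 Further: Shh protein binding to compounds spotted on small-molecule microarray slides; score combines spot fluorescence intensity with signal-to-noise across triplicate slides.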 The following applies: small-molecule microarray binding, 635 nm fluorescence; higher = more signal.
The nature of test [11]: E. coli DRC41 culture turbidity changes, primary screen, E. coli filamentation inducer project, strain DRC41, OD650, 48 h (AID 1152).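 Further: E. coli MC1000 strain DRC41 lacking acrAB efflux pump and sulA.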 The following applies: E. coli DRC41 (acrAB sulA), higher = more signal, called active from +8 up or from −8 down.
Test [12] is described as follows: small-molecule binders of probe aLefty1, primary screen, biochemical, small-molecule microarray, 635/667 nm fluorescence (AID 1153).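 Further: score merges spot fluorescence with signal-to-noise ratio from the scanned slide images.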 To be noted: higher = more signal.
A short description of test [13]: PSAC antagonists in infected red cells, primary screen, cell-based, P. falciparum Indochina, OD700, 1 h (AID 1154). The following applies: P. falciparum Indochina infected RBC osmotic lysis, higher = more signal, called active from +8 up or from −8 down.
Test [14] is described as follows: PSAC antagonists in infected red cells, primary screen, cell-based, P. falciparum Indochina, OD700, 2 h (AID 1155).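 Further: lysis reports solute entry through the parasite surface anion channel PSAC; channel blockers reduce lysis of infected cells.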 To be noted: P. falciparum Indochina infected erythrocytes, osmotic lysis OD700; higher = more signal, called active from +8 up or from −8 down.
Test [15] in a line: osmotic lysis modulators in infected erythrocytes, primary screen, PSAC antagonist project, cell-based, P. falciparum Indochina, OD700, 3 h (AID 1156). To be noted: higher = more signal, called active from +8 up or from −8 down.
A short description of test [16]: PSAC antagonists in infected red cells, primary screen, cell-based, P. falciparum Indochina, OD700, 18 h (AID 1157). To be noted: P. falciparum Indochina infected erythrocytes, osmotic lysis OD700, 18 h; higher = more signal, called active from +8 up or from −8 down.
Test [17] is described as follows: modulators of S6 phosphorylation in cells, primary screen, cell-based, A549, cytoblot, luminescence, serum-stimulated (AID 1158).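 Further: serum-stimulated A549 lung adenocarcinoma cells; signal is phosphorylated S6 detected by cytoblot immunostaining with HRP secondary.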 The following applies: A549 phospho-S6 cytoblot, 5 h, higher = more signal.
For test [18], the target named is NADPH oxidase 2 (Homo sapiens) (UniProt P04839). Description: NOX2-dependent H2O2 signal modulators, primary screen, NOX inhibitor project, cell-based, HEK293-NOX2, PMA-stimulated, Amplex Red fluorescence (AID 1159). Further: test concentration not given here. The following applies: 45 min, higher = more signal, called active from +8 up or from −8 down.
NADPH oxidase 2 (Homo sapiens), sequence (P04839 whole entry, looked up): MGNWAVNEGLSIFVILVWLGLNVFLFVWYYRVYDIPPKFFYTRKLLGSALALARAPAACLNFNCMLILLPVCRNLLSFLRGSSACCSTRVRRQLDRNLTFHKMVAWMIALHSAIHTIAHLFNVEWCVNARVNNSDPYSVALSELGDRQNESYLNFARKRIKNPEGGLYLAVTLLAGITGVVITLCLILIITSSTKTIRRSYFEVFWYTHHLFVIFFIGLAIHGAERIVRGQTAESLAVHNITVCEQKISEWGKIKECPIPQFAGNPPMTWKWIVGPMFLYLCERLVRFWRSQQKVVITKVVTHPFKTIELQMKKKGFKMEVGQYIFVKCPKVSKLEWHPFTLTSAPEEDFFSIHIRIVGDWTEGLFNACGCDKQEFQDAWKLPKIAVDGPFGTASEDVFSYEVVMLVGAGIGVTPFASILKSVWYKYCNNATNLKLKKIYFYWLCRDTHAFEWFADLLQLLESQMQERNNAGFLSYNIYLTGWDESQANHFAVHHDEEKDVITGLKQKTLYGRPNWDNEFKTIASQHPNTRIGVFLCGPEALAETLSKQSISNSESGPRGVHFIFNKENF
Test [19] deals with NADPH oxidase 4 (Homo sapiens) (UniProt Q9NPH5). Description: NOX4-dependent H2O2 signal modulators, primary screen, NOX inhibitor project, cell-based, HEK293-NOX4, tetracycline-induced, Amplex Red fluorescence (AID 1160). To be noted: 45 min, higher = more signal, called active from +8 up or from −8 down.
NADPH oxidase 4 (Homo sapiens), sequence (Q9NPH5 whole entry, looked up): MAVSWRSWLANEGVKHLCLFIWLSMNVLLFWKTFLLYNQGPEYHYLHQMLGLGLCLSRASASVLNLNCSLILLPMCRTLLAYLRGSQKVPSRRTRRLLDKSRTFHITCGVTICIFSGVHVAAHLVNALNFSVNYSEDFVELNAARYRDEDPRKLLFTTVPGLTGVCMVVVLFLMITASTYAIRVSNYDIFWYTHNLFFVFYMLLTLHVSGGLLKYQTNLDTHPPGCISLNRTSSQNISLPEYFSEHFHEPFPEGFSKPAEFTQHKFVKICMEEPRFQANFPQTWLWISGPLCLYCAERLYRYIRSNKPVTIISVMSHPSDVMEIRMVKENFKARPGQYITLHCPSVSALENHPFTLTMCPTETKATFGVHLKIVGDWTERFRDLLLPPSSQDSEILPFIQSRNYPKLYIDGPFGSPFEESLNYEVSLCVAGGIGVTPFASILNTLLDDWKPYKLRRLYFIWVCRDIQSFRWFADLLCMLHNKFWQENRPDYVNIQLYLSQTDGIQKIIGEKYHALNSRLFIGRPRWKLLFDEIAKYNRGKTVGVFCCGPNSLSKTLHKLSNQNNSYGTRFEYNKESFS
In test [20] the target is NADPH oxidase 5 (Homo sapiens) (UniProt Q96PH1). Description: NOX5-dependent H2O2 signal modulators, primary screen, NOX inhibitor project, cell-based, HEK293-NOX5, Amplex Red fluorescence (AID 1161). To be noted: HEK293-NOX5, ionomycin, 45 min, higher = more signal.
NADPH oxidase 5 (Homo sapiens), sequence (Q96PH1 whole entry, looked up): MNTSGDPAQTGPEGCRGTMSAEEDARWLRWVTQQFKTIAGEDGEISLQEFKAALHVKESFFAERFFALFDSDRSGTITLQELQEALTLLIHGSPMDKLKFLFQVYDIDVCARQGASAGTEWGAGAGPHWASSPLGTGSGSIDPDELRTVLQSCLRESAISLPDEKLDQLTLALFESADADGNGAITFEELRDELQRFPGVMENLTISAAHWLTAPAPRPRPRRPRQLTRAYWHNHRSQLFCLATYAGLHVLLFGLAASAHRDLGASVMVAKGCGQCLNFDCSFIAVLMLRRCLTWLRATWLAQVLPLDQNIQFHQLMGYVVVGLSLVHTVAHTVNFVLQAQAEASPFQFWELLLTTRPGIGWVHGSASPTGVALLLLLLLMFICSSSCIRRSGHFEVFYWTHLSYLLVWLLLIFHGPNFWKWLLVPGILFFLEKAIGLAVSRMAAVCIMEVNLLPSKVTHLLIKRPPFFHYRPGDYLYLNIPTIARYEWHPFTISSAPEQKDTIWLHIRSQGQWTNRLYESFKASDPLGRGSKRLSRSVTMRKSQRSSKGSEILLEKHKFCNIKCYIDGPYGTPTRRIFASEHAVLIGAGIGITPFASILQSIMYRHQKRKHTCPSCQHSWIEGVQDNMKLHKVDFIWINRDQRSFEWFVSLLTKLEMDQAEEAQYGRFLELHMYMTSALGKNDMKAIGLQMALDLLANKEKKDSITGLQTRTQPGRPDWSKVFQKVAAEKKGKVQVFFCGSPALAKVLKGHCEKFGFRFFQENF

Turning to `COC(=O)[C@@]1(Cc2ccc(F)cc2)[C@H]2c3cc(C(=O)N(C)C)n(Cc4c(CO)[nH]cc(C)c4=O)c3C[C@H]2CN1C(=O)c1ccccc1`, the composite z-score in test [1] is 0.39; in [6], -0.0278; in [7], 0.0212; in the test with Torsin-1A (Homo sapiens) [8], 0.475; in the test with Torsin-1A (Homo sapiens) [9] it was -0.134; in [10], -0.462. In test [12], this compound showed a composite z-score of 0.0752. The z-score in test [2] is -0.401 (inactive); in test [3] it was -0.00694 (inactive); in [4] it was 0.39 (inactive); in test [5], 1.15 (inactive); in test [11], -1.35 (inactive); in test [13], 0.756 (inactive). Moreover, the z-score in [14] is 0.19 (inactive); in test [15] it was 0.865 (inactive); in [16], 0.816 (inactive); in test [17], -0.122; in test [18], 0.31 (inactive); in [19], -0.0408 (inactive). This compound returned a z-score in test [20] of -3.5.

For `C=C[C@@H](C)[C@H](O)c1ccc(OCCO)cc1`, the composite z-score in test [1] is -0.872; in test [6], -1.83; in test [7], -0.263; in the test with Torsin-1A (Homo sapiens) [8], -3.14; with Torsin-1A (Homo sapiens) [9] it was -1.86; in test [10], -0.509. For the same compound, in test [12], the composite z-score is -0.193. The z-score was -0.104 (inactive) in [2]; -0.307 (inactive) in test [3]; 0.166 (inactive) in test [4]; -0.049 (inactive) in [5]; 0.227 (inactive) in [11]; 1.79 (inactive) in test [13]. The z-score is 0.833 (inactive) in test [14]; 0.485 (inactive) in [15]; 0.402 (inactive) in test [16]; -0.198 in [17]; -0.613 (inactive) in [18]; -0.311 (inactive) in test [19]. In [20], this compound came in with a z-score of 0.394.

As to `COc1ccc(C(O)C2C=CC3C(=O)N(c4ccccc4)C(=O)C3N2Nc2ccccc2F)cc1` (stereo not given), the composite z-score was found to be 0.0178 in test [1]; 0.316 in test [6]; 1.52 in test [7]; 0.216 with Torsin-1A (Homo sapiens) [8]; 0.732 with Torsin-1A (Homo sapiens) [9]; 0.379 in test [10]. This compound displayed a composite z-score in test [12] of 0.167. The z-score in test [2] was -0.0475 (inactive); in test [3], -0.749 (inactive); in test [4], -0.228 (inactive); in test [5], 0.604 (inactive); in test [11], -1.19 (inactive); in test [13], 4.67 (inactive). The z-score is 1.33 (inactive) in test [14]; 0.0183 (inactive) in test [15]; 0.635 (inactive) in test [16]; -0.331 in test [17]; -1.34 (inactive) in [18]; -3.63 (inactive) in [19]. Moreover, the z-score in test [20] is -1.7.

Regarding `CCCNC(=O)[C@@]1(C)c2ccccc2C(=O)N(Cc2ccccc2)[C@H]1c1ccc(CO)cc1`, the composite z-score in test [1] was -0.15; in [6], -1; in test [7] it was 0.101; with Torsin-1A (Homo sapiens) [8], -0.102; in the test with Torsin-1A (Homo sapiens) [9], -1.96; in [10], -0.203. In addition, the composite z-score in [12] came out at 0.594. The z-score in test [2] is -0.535 (inactive); in [3], 0.62 (inactive); in test [4], 0.0924 (inactive); in [5], -0.163 (inactive); in test [11], 1.3 (inactive); in test [13] it was 3.35 (inactive). The z-score in [14] was 0.505 (inactive); in test [15] it was 0.231 (inactive); in test [16], 0.157 (inactive); in test [17] it was 0.0612; in [18], -0.703 (inactive); in [19], -0.0486 (inactive). For the same compound, the z-score in test [20] stood at 0.885.

Take `CCCCCN1CC=CC23O[C@@H]4/C=C\CCC(C)OC(=O)C4[C@H]2C(=O)N(CCCCCCO)[C@@H]3C1=O` (stereo not given in full): the composite z-score in test [1] was -0.399; in [6], -0.749; in test [7], -0.153; with Torsin-1A (Homo sapiens) [8], -0.96; with Torsin-1A (Homo sapiens) [9], 0.109; in test [10], 0.758. The composite z-score in test [12] stood at 0.0378. Moreover, the z-score in test [2] was 0.259 (inactive); in [3] it was -0.943 (inactive); in test [4] it was 0.467 (inactive); in test [5] it was 0.938 (inactive); in test [11] it was 1.6 (inactive); in test [13] it was 1.25 (inactive). The z-score in test [14] was 0.971 (inactive); in test [15], 0.26 (inactive); in test [16] it was 0.967 (inactive); in test [17] it was 2.19; in test [18], 1.25 (inactive); in test [19], 0.0532 (inactive). For the same compound, the z-score in [20] was determined as 1.74.
